The record followed here is PubChem BioAssay AID2501 (Southern Research Specialized Biocontainment Screening …, 2010).

Each structure is given as a SMILES string. About 1,200 (55%) of roughly 2,200 compounds were called active. The set was probably picked from earlier hits. The list shows a part of the results. A number with no mark means an inactive call. No cut-off is given here; in the data, nearly all actives have IC50 up to about 92 µM.

What is called inhibition is the relative decrease from the control value, in per cent. In general, IC50 refers to the concentration at which inhibition is half-maximal.

A short description of the experiment: counter assay for TAg ATPase ADP read-out – biochemical, ADP-Hunter, fluorescence, counter-screen (AID 2501).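 For inhibition: 0% = enzyme with vehicle and 100% = reference inhibitor wells; higher means more inhibition.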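 Note: purified T antigen ATPase.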 The conditions noted are these: series mostly up to 100 µM; inhibition: at the top concentration. (In general: A counterscreen serves to expose hits that act by an unwanted route or on another target.)
As for `NS(=O)(=O)c1cc(C(=O)NC2CCSc3ccccc32)ccc1Cl` (stereo unspecified), the “inhibition” value is 10.5%.
On to `CCn1c(SCC(=O)Nc2cccc(C(C)=O)c2)nnc1C(C)C`, for which the “inhibition” value was 22.6%.
For the compound `COc1cccc(C=Nc2ccc(N3CCOCC3)cc2)c1O`, the IC50 was 5.29 µM (active).
The same measure, in the same setting: to `Cc1cc(C)n2nc(C(=O)N/N=C/c3ccc(O)cc3)nc2n1` belongs 2.32 µM (active).
In the case of `CC(C)c1ccc(S(=O)(=O)N2CCN(CCC(=O)Nc3ccc(N(C)C)cc3)CC2)cc1`, the IC50 is 12 µM (active).
For `CNc1nc(-c2ccccc2)[n+](-c2ccc(C)cc2)s1`, the 50% inhibitory concentration (IC50) was 18.6 µM (active).
As to `CSC1=NSC2=NC(=O)/C(=C\c3coc4ccccc4c3=O)C(=N)N12`, the “inhibition” value was 18.9%.
For the compound `COc1cc(/C(C)=N/NC(=O)CSc2nc3ccccc3[nH]2)ccc1O`, the IC50 is 6.48 µM (active).
Same read-out and setting: to `COc1cc(C(=O)N/N=C(\C)Cn2nc([N+](=O)[O-])cc2C)ccc1O` belongs 16.1 µM (active); to `COC(=O)/C(=C/Nc1ccc(O)cc1)[N+](=O)[O-]`, 3.8 µM (active).
Still for that read-out and setting: to `CCOc1cc(/C=N/Nc2ncnc(Cl)c2N)ccc1O` belongs 3.29 µM (active).
For `NNC(=O)c1cc(-c2ccccc2)sc1N`, the IC50 was 8.67 µM (active).
The same measure, in the same setting: for `Cc1c(NC(=O)CN2CCN(c3ccc(O)cc3)CC2)c(=O)n(-c2ccccc2)n1C` the value was 8.18 µM (active); for `Oc1ccc(Nc2nc(NCC3CCCO3)c3ccccc3n2)cc1` (stereo unspecified), 5.81 µM (active).
Regarding `CC(=O)N1N=C(c2ccc(C)cc2)CC1c1ccco1` (stereo unspecified), the “inhibition” value was 27.2%.
On to `COc1ccc(Nc2nc(-c3ccc4c(c3)NC(=O)CO4)cs2)cc1`, for which the “inhibition” value was 23.8%.
`CCOc1cc(/C=C2\SC(=NC)N(C)C2=O)cc(Cl)c1OC(C)=O`: the “inhibition” value is 6.15%.
Take `C=CCn1c(CNc2ccccc2)nnc1SCC(=O)N/N=C/c1ccc(O)cc1O`: the IC50 was 4.22 µM (active).
On to `COc1cc(/C=N/n2c(-c3n[nH]c4c3CCC4)n[nH]c2=S)ccc1O`, for which the IC50 was 5.13 µM (active).
Take `COc1cc([N+](=O)[O-])cc(/C=N/NC(=O)CC#N)c1O`: the “inhibition” value is -12.9%.
With `Cc1nnc(N/N=C/c2c(O)n(-c3cccc(C(F)(F)F)c3)c(=O)c3ccccc23)[nH]c1=O`, the IC50 was 8.07 µM (active).
The same measure, in the same setting: to `Cc1[nH]c2ccccc2c1-c1csc(NC(=O)CSCC(=O)O)n1` belongs 14.6 µM (active); to `O=S(=O)(O)c1cc(O)c2c(O)c(N=Nc3cc(Cl)ccc3O)c(S(=O)(=O)O)cc2c1`, 81.2 µM (active).
As for `COC/C=C/C1=CC2=CC(=O)C(C)(OC(=O)c3cnc4ccccc4n3)C(=O)C2=CO1` (stereo unspecified), the “inhibition” value is -8.04%.
As to `CCC1CCCCN1S(=O)(=O)c1ccc(NC(=O)c2nc(S(C)(=O)=O)ncc2Cl)cc1` (stereo unspecified), the “inhibition” value was 14.9%.
As for `Cc1cccc(/C(N)=N/OC(=O)N2c3ccccc3Sc3ccccc32)c1`, the IC50 is 79.6 µM (active).
For `COc1cc(/C=N\NC(=O)c2c(C)nc3cc(C)ccn23)ccc1O`, the IC50 was 4.52 µM (active).
The same measure, in the same setting: for `Cc1ccc2c(c1)NC(=O)c1cccnc1N2` the value was 4.54 µM (active).
Take `Cc1ccc2c(c1)C(c1ccccc1)N(C(=O)c1ccc(S(=O)(=O)N3CCOCC3)cc1)CC(=O)N2` (stereo unspecified): the “inhibition” value was -15.6%.
As to `O=C(Cn1c(=O)oc2ccccc21)Nc1n[nH]c(=S)s1`, the IC50 is 88.8 µM (active).
Turning to `O=C(NCc1ccco1)/C(=C/c1ccc(C(F)(F)F)cc1)c1nc2ccccc2[nH]1`, the “inhibition” value is -8.13%.
On to `Oc1cccc2cnccc12`, for which the IC50 is 5.53 µM (active).
In the case of `Cc1nc2cc(-c3ccsc3-n3c(C)ccc3C)[nH]n2c(=O)c1Cl`, the “inhibition” value was -94.4%.
Take `Cc1cccc(-n2c3nc(=O)[nH]c(=O)c-3cc3cc([N+](=O)[O-])ccc32)c1`: the “inhibition” value is -3.39%.
On to `Cc1cccc(/C=N/n2c(-c3ccncc3)n[nH]c2=S)c1`, for which the IC50 was 88.6 µM (active).
On to `N#CSCC(=O)c1cccc2ccccc12`, for which the “inhibition” value was 13.2%.
With `O=C(CN1C(=O)/C(=C\c2ccco2)SC1=S)Nc1ccc(O)cc1C(=O)O`, the “inhibition” value is 16.6%.
For the compound `Cc1cccc(C)c1NC(=O)CSCC(=O)c1ccc(O)c(O)c1`, the IC50 was 10.3 µM (active).
In the case of `Cc1cc(S(=O)(=O)Nc2c(C)nc3nc[nH]n3c2=O)ccc1F`, the “inhibition” value is -32.6%.
Turning to `CC(=O)N1CCN(c2ccc(NCc3ccc(C)s3)cc2)CC1`, the IC50 was 3.62 µM (active).
For the compound `O=C1/C(=C/c2ccncc2)SC(=S)N1Nc1ccccc1`, the IC50 is 77.6 µM (active).
Consider `O=C(CCC1CCCCC1)Nc1ccccc1C(=O)N1CCOCC1`, for which the “inhibition” value was -12.4%.
In the case of `COc1ccc(N(CC(=O)NCCc2cccc(C)c2)S(=O)(=O)c2c(C)noc2C)cc1`, the “inhibition” value is -11.9%.
Turning to `COc1cc2c(cc1OC)C[N+](C)(C)CC2`, the IC50 was 72.6 µM (active).
For `COc1ccc(-c2csc(NNC3=NCCCCC3)n2)cc1`, the IC50 is 40 µM (active).
On the same count and under the same terms, for `CCCCCn1c(=O)c2ccccc2n2c(=S)[nH]nc12` the value was 11.7 µM (active).
As to `CC1CCCN(c2ccc(N)cc2C(N)=O)C1` (stereo unspecified), the IC50 was 3.15 µM (active).
Take `COc1ccc(N2CCN(C(CNC(=O)C3CCCCC3)c3cccnc3)CC2)cc1` (stereo unspecified): the IC50 is 9.65 µM (active).
Same read-out and setting: for `COc1cc(/C=N/Nc2ccnc(=O)[nH]2)ccc1O` the value was 5.01 µM (active); for `O=C(CSc1n[nH]c(-c2ccccc2)n1)c1ccc(O)c(O)c1`, 10 µM (active).
For `COc1cccc2c(=O)n(CC(=O)Nc3ccccc3F)ccc12`, the “inhibition” value is -11.2%.
